Test results as given in the supplement of paper PMC9135407.
Values joined by “and” are separate entries in the source; they are usually repeats but may differ in a detail not shown here. Equal values may be shown once. Where a name gives a salt, the structure may show the parent alone. The whole screen tested about 5,800 compounds, of which about 620 (11%) showed activity. What follows is part of a selection rich in actives, with near analogues and random picks from the rest. Unmarked numbers belong to inactive results.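 How the source made its calls: active = score above a cut-off or among the top three wells of a plate; in these data no inactive exceeds 0.85.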

Test system: primary human hepatic stellate cells (donor 1)
Assay: scaled lipid accumulation score (0 = DMSO-like, 1 = nortriptyline-like); higher = stronger HSC inactivation (lipid re-accumulation), active = hit call of the paper
Conditions: 48 h
[1] = library stock concentration: 1 mM
[2] = library stock concentration: 3.33 mM
[3] = library stock concentration: 10 mM
[4] = library stock concentration: 80 uM
[5] = library stock concentration: 400 uM
[6] = library stock concentration: 2 mM

Compound: CCCC[C@H](CCC(=O)O)NC(=O)CCCCCCc1ccccc1
- scaled lipid accumulation score [1]: ≤ 0

Compound: CCCCCCCCCCCCCCCC(=O)OCC(COP(=O)(O)O)OC(=O)CCCCCCCCCCCCCCC (configuration not stated) [Dipalmitoylphosphatidic acid]
- scaled lipid accumulation score [1]: ≤ -0.021

Compound: CC1(C)CCC(c2ccc(Cl)cc2)=C(CN2CCN(c3ccc(C(=O)NS(=O)(=O)c4ccc(N[C@H](CCN5CCOCC5)CSc5ccccc5)c(S(=O)(=O)C(F)(F)F)c4)cc3)CC2)C1 [ABT-263 (Navitoclax)]
- scaled lipid accumulation score [2]: 0.024
- scaled lipid accumulation score [3]: 0.048

Compound: Cc1cnc(Nc2ccc(F)cc2Cl)nc1-c1c[nH]c(C(=O)N[C@H](CO)c2cccc(Cl)c2)c1
- scaled lipid accumulation score [4]: ≤ -0.001
- scaled lipid accumulation score [5]: ≤ -0.001
- scaled lipid accumulation score [6]: ≤ -0.001
- scaled lipid accumulation score [3]: ≤ -0.001

Compound: Cc1cc(NC(=O)Nc2ccc3c(ccn3C)c2)sn1
- scaled lipid accumulation score [3]: 0.129

Compound: CC(C)c1cc(-c2n[nH]c(=O)n2-c2ccc3c(ccn3C)c2)c(O)cc1O [Ganetespib] [listing 1 of 2 here]
- scaled lipid accumulation score [4]: 0.602
- scaled lipid accumulation score [5]: 0.802

Compound: CC(C)c1cc(-c2n[nH]c(=O)n2-c2ccc3c(ccn3C)c2)c(O)cc1O [Ganetespib] [listing 2 of 2 here]
- scaled lipid accumulation score [6]: 0.915 (active)
- scaled lipid accumulation score [3]: 0.885 (active)

Compound: CC(C)c1cc(-c2n[nH]c(=O)n2-c2ccc3c(ccn3C)c2)c(O)cc1O [Ganetespib (STA-9090)]
- scaled lipid accumulation score [2]: 0.691
- scaled lipid accumulation score [3]: 0.649

Compound: CCCCCCCCCCCCCCP(=O)(O)O [Tetradecyl Phosphonate]
- scaled lipid accumulation score [1]: ≤ 0

Compound: CN(C)C(=O)[C@H](O)[C@H](Cc1ccccc1)NC(=O)c1cc2cc(Cl)ccc2[nH]1
- scaled lipid accumulation score [2]: 0.007
- scaled lipid accumulation score [3]: ≤ 0 and 0.127

Compound: O=c1[nH]c2ccccc2n1CCCN1CCN(C(c2ccccc2)c2ccccc2)CC1 [Oxatomide]
- scaled lipid accumulation score (library stock concentration: 4.7 mM): 0.191

Compound: C[C@@H]1CN(CCCn2c3ccccc3c3ccccc32)C[C@H](C)N1.Cl.Cl [Rimcazole dihydrochloride]
- scaled lipid accumulation score [3]: 1.34 (active)

Compound: Cc1ccc2c(=O)c3ccccc3n(CCCN)c2c1C
- scaled lipid accumulation score [3]: 0.501

Compound: COc1ccccc1C1(O)CCN(CCCn2c3ccccc3c3ccccc32)CC1 [NNC 05-2090 hydrochloride]
- scaled lipid accumulation score [3]: 0.491

Compound: CCCCCCCCNC(=O)Cc1c(C)n(C(=O)c2ccc(Cl)cc2)c2ccc(OC)cc12 [Indomethacin N-octyl amide]
- scaled lipid accumulation score [1]: ≤ 0

Compound: O=C(O)/C=C/CCCCCCCCC(=O)O [Traumatic Acid]
- scaled lipid accumulation score [1]: ≤ 0

Compound: O=C1Nc2ccc(I)cc2C1=Cc1cc(Br)c(O)c(Br)c1
- scaled lipid accumulation score [2]: ≤ 0
- scaled lipid accumulation score [3]: 0.083

Compound: CCCCCCCC(=O)CC[C@@H]1[C@@H](C/C=C\CCCC(=O)O)[C@@H](O)C[C@H]1O [Unoprostone]
- scaled lipid accumulation score [1]: ≤ 0

Compound: O=C(O)CCC/C=C\C[C@@H]1[C@@H](/C=C/C(=O)COc2cccc(C(F)(F)F)c2)[C@H](O)C[C@@H]1O [15-keto Fluprostenol]
- scaled lipid accumulation score [1]: ≤ 0

Compound: COc1ccc(-n2nc(C(N)=O)c3c2C(=O)N(c2ccc(N4CCCCC4=O)cc2)CC3)cc1 [Apixaban]
- scaled lipid accumulation score [2]: ≤ 0
- scaled lipid accumulation score [3]: ≤ 0

Compound: O=c1onc2cnc3ccccc3n12
- scaled lipid accumulation score [3]: 1.01 (active)

Compound: CC(C)CCC[C@@H](C)[C@H]1CC[C@H]2[C@@H]3CC(=O)[C@@]4(O)C[C@@H](O)CC[C@]4(C)[C@H]3CC[C@]12C [5.alpha.-hydroxy-6-keto Cholesterol]
- scaled lipid accumulation score [1]: ≤ 0

Compound: O=C(O)c1ccccc1 [Benzoic Acid]
- scaled lipid accumulation score [2]: ≤ 0
- scaled lipid accumulation score [3]: 0.005

Compound: O=C(O)c1ccccc1 [Benzoic acid]
- scaled lipid accumulation score (library stock concentration: 16.4 mM): ≤ 0

Compound: O=c1c(-c2ccccc2)c1-c1ccccc1 [diphenylcyclopropenone]
- scaled lipid accumulation score [3]: 1.25 (active)

Compound: O=c1c2ccccc2oc2ccccc12 [Xanthone]
- scaled lipid accumulation score [2]: ≤ 0
- scaled lipid accumulation score [3]: ≤ 0

Compound: Cc1ccccc1N1CCN(S(=O)(=O)C[C@]23CC[C@H](C[C@@H]2NC(=O)[C@@H](N)CCS(C)(=O)=O)C3(C)C)CC1 [L-368,899 hydrochloride]
- scaled lipid accumulation score [3]: 0.107

Compound: O=P(O)(O)OC1[C@H](OP(=O)(O)O)[C@H](O)C(O)[C@H](O)[C@H]1OP(=O)(O)O (stereo partly drawn) [D-myo-Inositol-1,2,6-triphosphate (sodium salt)]
- scaled lipid accumulation score [1]: 0.004

Compound: CCNC(=O)C1=C(c2ccc(OC)cc2)C(=C2C=C(Cl)C(O)=CC2=O)NN1
- scaled lipid accumulation score [3]: 0.897 (active)

Compound: CCNC(=O)c1[nH]nc(-c2cc(Cl)c(O)cc2O)c1-c1ccc(OC)cc1
- scaled lipid accumulation score [2]: 0.6

Compound: N=C(N)SCCC[C@H](N)C(=O)O [Thioarginine (hydrobromide)]
- scaled lipid accumulation score [1]: ≤ 0

Compound: NCC(O)CC(=O)O (configuration not stated) [Aminohydroxybutyric acid]
- scaled lipid accumulation score [3]: 0.017

Compound: CN1CCN(c2ccc(OC(F)(F)F)c(Nc3ncc4c(n3)-c3c(c(C(N)=O)nn3CCO)CC4)c2)CC1 [listing 1 of 2 here]
- scaled lipid accumulation score [3]: 0.879 (active)

Compound: CN1CCN(c2ccc(OC(F)(F)F)c(Nc3ncc4c(n3)-c3c(c(C(N)=O)nn3CCO)CC4)c2)CC1 [listing 2 of 2 here]
- scaled lipid accumulation score [4]: ≤ 0
- scaled lipid accumulation score [5]: ≤ 0
- scaled lipid accumulation score [6]: 0.15
- scaled lipid accumulation score [2]: ≤ -0.009
- scaled lipid accumulation score [3]: 0.668

Compound: CNC(=O)c1nn(C)c2c1C(C)(C)Cc1cnc(Nc3ccc(N4CCN(C)CC4)cc3)nc1-2
- scaled lipid accumulation score [2]: 0.148
- scaled lipid accumulation score [3]: ≤ 0

Compound: COc1cc(Br)c(S(=O)(=O)Nc2ccc(Cl)c(O[C@@H]3CCN(C)C3)c2)cc1OC
- scaled lipid accumulation score [3]: 0.116

Compound: COc1cc2c(cc1OC)[C@@H]1C(=O)c3ccc4c(c3O[C@@H]1CO2)C=CC(C)(C)O4 [Deguelin(-)]
- scaled lipid accumulation score [3]: ≤ 0

Compound: CCCCCCCCCCCCC/C=C/[C@@H](O)[C@H](CO)NC(=O)CCCCCCC [C-8 Ceramide]
- scaled lipid accumulation score [1]: ≤ 0

Compound: CCCCCCCCCCCCC/C=C/[C@@H](O)[C@H](CO)NC(=O)CCCCCCC [C8 Ceramide]
- scaled lipid accumulation score [1]: ≤ -0.021

Compound: CCOC(=O)[C@@H](C)Oc1cccc2c(=O)n(CC(=O)Nc3ccc4c(c3)OCCO4)ccc12
- scaled lipid accumulation score [3]: 0.249

Compound: O=C(NCCCNc1nc(Nc2cccc(CN3CCOCC3)c2)ncc1C1CC1)C1CCC1
- scaled lipid accumulation score [4]: ≤ 0
- scaled lipid accumulation score [5]: 0.064
- scaled lipid accumulation score [6]: 0.072
- scaled lipid accumulation score [3]: 0.406

Compound: CN(C)CCCNC(=O)[C@@H]1C[C@H](CN2CCOCC2)CN(Cc2ccc3ccccc3c2)C1
- scaled lipid accumulation score [3]: 0.993 (active)
